Source: PubChem BioAssay (National Center for Advancing Translational Sciences (NCATS))
FBPA Giardia inh – inhibitors of Giardia lamblia fructose-1,6-bisphosphate aldolase; A8B2U2; purified Giardia FBPA; Potency, µM (series often up to 59.6 µM), most hits filed as inhibitors; 290,000 compounds, 0.71% hits; further: nearly all actives have a fitted effect of over 55% in size
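Giardia FBPA (40 nM reagent) was preincubated 10 min at RT with compound (up to 57.5 uM final), then substrate plus GAPDH/TPI/NAD/arsenate coupling system with diaphorase/resazurin was added; resorufin fluorescence (525/598 nm) was read after 20 min.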
Shiga toxin inh – blocks Shiga toxin action in Vero cells; Vero cells, Shiga toxin protein synthesis inhibition reporter; inhibition, % at 38.7 µM; 290,000 compounds, 9.2% hits; in the data active means inhibition mostly above about 28%, no sharp cut-off; inactive means mostly below about 43%
CHX counter – counter-screen hit for Shiga toxin inhibitors, cycloheximide; cell reporter, cycloheximide protein synthesis inhibition counterscreen; max response, %; 300,000 compounds, 12% hits; AID 2314; in the data active means max response mostly above about 13%, no sharp cut-off; inactive means mostly below about 14%; further: read at 38.3 µM for the half of the compounds with a filed dose
LmPK inhibitor – inhibitors of Leishmania mexicana pyruvate kinase; purified LmPK, Kinase-Glo ATP luminescence, 1 h; Potency, µM (titrated, usually from 57.5 µM), most hits filed as inhibitors; AID 1721; 290,000 compounds, 0.37% hits
Target sequence (Q27686 whole entry, looked up): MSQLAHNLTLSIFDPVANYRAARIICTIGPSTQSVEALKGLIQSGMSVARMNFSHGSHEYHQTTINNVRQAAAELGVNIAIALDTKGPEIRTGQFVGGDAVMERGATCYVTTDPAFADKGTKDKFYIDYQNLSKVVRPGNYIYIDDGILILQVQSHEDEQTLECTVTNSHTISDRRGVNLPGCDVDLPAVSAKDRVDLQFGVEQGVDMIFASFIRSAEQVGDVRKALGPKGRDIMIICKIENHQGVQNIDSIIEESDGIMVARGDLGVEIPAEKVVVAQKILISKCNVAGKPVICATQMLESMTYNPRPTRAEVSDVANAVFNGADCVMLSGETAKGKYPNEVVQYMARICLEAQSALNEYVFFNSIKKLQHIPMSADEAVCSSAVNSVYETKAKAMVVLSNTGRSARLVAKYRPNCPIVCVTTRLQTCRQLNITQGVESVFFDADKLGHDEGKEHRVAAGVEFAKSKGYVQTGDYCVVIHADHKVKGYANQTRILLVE
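In 50 mM imidazole pH 7.2 with 7 mM MgCl2, LmPK (0.1 nM) turned over PEP (0.5 mM) and ADP (0.1 mM) for 1 h at room temperature. Luciferase read-out of ATP.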
TbPYK inhibitor – inhibitors of Trypanosoma brucei pyruvate kinase; Q57TT1; TbPYK enzyme, Kinase-Glo Plus ATP luminescence, 45 min; Potency, µM (doses to about 76.8 µM), most hits filed as inhibitors; 410,000 compounds, 0.12% hits; AID 624173; further: nearly all actives have a fitted effect of over 50% in size
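Quantitative HTS: titrated library compounds versus trypanosomal pyruvate kinase in TEA buffer (pH 7.2) containing KCl, MgCl2, BSA and Tween-20. Reactions were initiated with ADP, 130 uM final. Kinase-Glo Plus luminescence was read after 45 min at RT.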
Sm TGR block – blocks Schistosoma mansoni thioredoxin glutathione reductase; Q962Y6; 360,000 compounds, 3% hits; purified TGR, DTNB reduction, TNB absorbance 405 nm; Potency, µM (series often up to 114 µM), hits mostly inhibitors; AID 485364; further: nearly all actives have a fitted effect of over 60% in size
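Kinetic colorimetric format: TGR-catalysed, NADPH-driven DTNB reduction monitored via TNB absorbance. Enzyme dispensed at 20 nM; compound exposure 15 min at room temperature before reaction start.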
A number is an active result; . = inactive; ? = inconclusive; / = not tested or not shown; + = active, no number; [ ] = dose if it differs, or a comment. Shown is part of a subset that was picked to be rich in hits. Unless noted, the call rests on the fitted dose curve; in most records, active means well fitted curve in the direction sought with a large enough effect; inconclusive means small, poorly fitted or top-dose-only effect, or another doubt; inactive means no such curve, though single readings can be large; an effect the other way counts as inactive or inconclusive.

SMILES	FBPA Giardia inh	Shiga toxin inh	CHX counter	LmPK inhibitor	TbPYK inhibitor	Sm TGR block
CN(C)C1CCc2[nH]c3ccc(NC(=O)c4ccc(F)cc4)cc3c2C1 (centres undefined)	.	.	.	/	/	/
c1ccc2c(c1)ncn2CCN1CCCCC1	.	.	.	.	.	.
CC(=O)N1C2(C=CC1(C)C(=O)NCc1ccccn1)CCCCC2 (centres undefined)	.	/	/	/	/	/
O=C(C1CCCCC1)N(CCN1CCCC1)c1nc2ccccc2s1	.	.	32	.	.	.
COc1ccc(-c2ccc(N)cn2)cn1	/	/	/	/	.	.
COc1ccc(C(=O)Nc2ccccc2C(=O)O)cc1NC(=O)C(c1ccccc1)c1ccccc1	.	.	.	.	.	.
NNC(=O)Cn1nc2n(c1=O)-c1ccccc1SC2	.	.	.	.	.	.
O=C(O)c1ccc(NC(=O)c2cc(S(=O)(=O)N3CCCCC3)c(Cl)cc2Cl)cc1	/	/	/	/	.	.
C=CCC1(CC=C)CCCN1C(=O)CC1C(=O)NCCN1Cc1cc(OC)cc(OC)c1 (centres undefined)	.	.	.	.	.	28.2µM
CC(=O)Nc1ccccc1C(=O)C(=O)Nc1ccccc1	.	.	.	.	.	.
CCCn1nnc(NC(=O)/C=C/c2ccco2)n1	.	.	.	.	.	5.6µM
O=C(/C=C/c1cccc(F)c1)c1ccc(N2CCOCC2)cc1	.	99	50	.	.	?
COc1ccc(CN(C)C(=O)c2ccc(OCC(=O)N3CCOCC3)c(OC)c2)cc1	/	/	/	/	.	.
CSCCC(NC(=O)c1ccccc1Cl)C(=O)NCC(c1ccc(F)cc1)N1CCOCC1 (centres undefined)	/	/	/	/	.	/
O=C(NCC1CCCO1)c1ccccc1-c1nc(-c2ccc(Cl)cc2)no1 (centres undefined)	.	.	12	.	.	.
Cc1ccc(SCC(=O)Nc2ccc(N3CCN(C)CC3)c(F)c2)cc1	.	89.8	48.1	.	.	.
CCOC(=O)C1CCN(C(c2cccnc2)c2c(NC(=O)c3ccco3)sc(C)c2C)CC1 (centres undefined)	.	.	21	.	.	7.9µM
Cc1cc2ccccc2c(=O)[nH]1	.	.	.	.	.	.
COc1ccccc1-c1cnc(C(O)c2ccc(Cl)c(Cl)c2)[nH]1 (centres undefined)	/	/	/	/	.	/
COc1ccc(/C=C/C(=O)OCCC(C)C)cc1	.	105	34	/	.	/
CN(C)c1ccc(NC(=O)C[n+]2ccccc2)cc1	.	.	.	.	.	.
O=C(Nc1ccc(Cl)c([N+](=O)[O-])c1)c1ccco1	.	.	20	.	.	.
Cc1occc1C(=O)Nc1cccc(C(=O)O)c1	.	.	20.5	.	.	.
O=C(Cc1ccc(F)cc1)NCCc1ccccc1	.	.	.	.	.	.
CC(C)NC(=O)/C(C#N)=C/c1ccc(N(C)C)o1	.	60	16	.	.	?
SMILES	FBPA Giardia inh	Shiga toxin inh	CHX counter	LmPK inhibitor	TbPYK inhibitor	Sm TGR block
COc1ccc(/C=N/NC(=O)c2ccc(O)cc2O)cc1CSc1ccccn1	.	64	40	.	.	.
Cc1cc(C)cc(N2C(=O)CC(N3CCOCC3)C2=O)c1 (centres undefined)	.	.	.	.	.	50.1µM
NNC(=O)c1cc(-c2ccccc2)sc1N	.	.	36	.	.	.
O=c1cc(CSc2ccc([N+](=O)[O-])cc2)nc2sccn12	.	68	.	.	.	.
CC1(OC(=O)c2ccc(Cl)nc2)C(=O)C=C2C=C3CCCN3C=C2C1=O (centres undefined)	?	.	.	.[11.5 µM]	.	35.5µM
Cc1cc2c(=O)n(C)c(SCC(=O)Nc3ccccc3)nc2s1	.	54.6	22.2	.	.	.
Fc1cccc2sc(Nc3nnc(-c4ccco4)o3)nc12	?	171.1	39.9	.	.	39.8µM
CCN(C(=O)CCS(=O)(=O)c1cc2c(cc1C)NC(=O)CO2)c1cccc(C)c1	/	/	/	/	.	.
Cc1ccccc1C(=O)N/N=C/c1ccccn1	.	68	52	.	.	.
CCCCCCCC(=O)OC[C@H](CO)OC(=O)CCCCCCC	.	/	/	/	/	/
COc1ccc(CN(C(=O)Nc2ccccc2)c2ccccn2)cc1OC	/	/	/	/	.	.
Cc1ccc(/C=C/C(=O)OC(C)C(=O)Nc2ccc(Cl)cn2)o1 (centres undefined)	.	.	.	.	?	13µM
CC(C)N(Cc1ccccc1)C(=O)COC(=O)CCC(=O)c1ccc(F)cc1	/	/	/	/	.	.
O=C1CCCc2[nH]c(-c3ccccc3)nc21	.	59	37	.	.	.
Cc1ccc(Nc2cc(C)nc(-c3ccccc3O)n2)cc1	.	94.6	28.9	.	.	.
Cc1[nH]c2ccccc2c1C(c1ccccn1)N1CCC(C(N)=O)CC1 (centres undefined)	.	.	.	.	.	0.355µM
Cc1cccc(-n2ncc3c(N4CCC(C)CC4)ncnc32)c1	.	95	68	.	.	.
S=C(Nc1cccc(Br)c1)c1ccccc1	.	109.1	45.0	.	.	.
CCC(=O)Nc1cccc(NC(=S)NC(=O)c2cccs2)c1	?	110.0	40.5	.	.	25.1µM
CCOC(=O)CN1N=C(/C=C/c2ccc(OCC)cc2)CCC1=O	.	.	30	.	.	.
CCCn1nnc(NC(=O)COc2ccc(Cl)cc2)n1	.	.	.	.	.	.
CC(C)c1ccc(CNc2ccc([N+](=O)[O-])cn2)cc1	.	74.2	54.7	.	.	.
CCCCCC(=O)Nc1ccc2oc(-c3cncc(Br)c3)nc2c1	.	.	26	.	.	.
CCOC(=O)c1cc(=O)n2nc(-c3ccccc3F)nc2s1	.	.	.	.	.	10µM
CC1CCCC(C)N1C(=O)COC(=O)/C=C/c1ccc(Br)o1 (centres undefined)	/	/	/	/	.	/
SMILES	FBPA Giardia inh	Shiga toxin inh	CHX counter	LmPK inhibitor	TbPYK inhibitor	Sm TGR block
COc1cc2[nH]c3ccccc3c2cc1C	.	69.1	53.2	.	.	.
O=C(Nc1ccccc1)OCCCCOC(=O)Nc1ccccc1	/	/	/	/	.	/
COc1ccc(NC(=O)CN(C)C(=O)c2cc3c(s2)CCC(C)C3)cc1 (centres undefined)	/	.	14.4	.	.	.
Fc1ccc(N/N=C/C=C/c2ccccc2)c(F)c1	.	34	32	.	.	?
CC(C)(C)N1CC(C(=O)Nc2cccc(Cl)c2Cl)CC1=O (centres undefined)	.	.	.	.	.	.
CCOc1ccc(NC(=O)c2ccc(-n3cccn3)nc2)cc1	.	.	.	.	.	.
CCc1ccccc1NC(=O)Nc1cc(C(=O)NCc2ccc(C(C)C)cc2)ccc1N1CCCC1	/	/	/	/	.	.
CCOC(=O)c1[nH]c2ccc(OC)cc2c1NC(=S)N1CCN(c2cccc(C)c2C)CC1	.	.	17	.	.	.
O=C(c1ccccc1)c1cnc(Nc2ccccc2Cl)s1	.	88.5	41.7	.	.	.
Brc1ccc2c(c1)C(c1cccs1)=NNC(c1cccnc1)=N2	.	.	.	.	.	.
CCn1c(NC(=O)c2ccccc2)nc2ccccc21	.	86	31	.	.	.
O=C1CC(/C=C/c2ccc([N+](=O)[O-])cc2)=Nc2ccccc2N1	.	.	.	.	.	.
